Records with an inconclusive call do not appear. A call without a number means that no potency is given here. Calls of active or inactive are those of the source. The call rests on the fitted dose curve; in most records, active means well fitted cell-killing curve with a large enough effect; inconclusive means small, poorly fitted or top-dose-only effect; inactive means flat fitted curve, though single readings scatter. Peptide text beside a SMILES is read from it.
test: Quantitative highthroughput screen to assess conditional lethalithy of P12 Ichikawa cells grown in RPMI1640 with dialyzed fetal bovine serum (RPMI+ds) (AID 1963880); settings: ATP luminescence, 48 h; Potency: P12-Ichikawa viability; series mostly up to 45.8 µM; further: nearly all actives have a fitted effect of over 35% in size
From the text: Assay Provider: Jason Cantor Ph.D.
Department of Biochemistry
University of Wisconsin-Madison, Madison, WI, USA
Chemical screening studies have identified drug sensitivities across hundreds of cancer cell lines but most putative therapeutics fail to translate. Discovery and development of drug candidates in models that more accurately reflect nutrient levels in human blood is a major challenge. Here we performed high-throughput screens in conventional versus Human Plasma-Like Medium (HPLM) to identify compounds that were "missed" when screening using the artificial culture condition. Sets of conditional anticancer compounds spanned phases of clinical development and included non-oncology drugs were assessed. […] We also traced conditional phenotypes for several chemotherapeutics to availability of HPLM-specific metabolites and confirmed others for compounds whose reported targets are encoded by nonessential genes. Our findings establish generalizable strategies for exploiting conditional lethality in HPLM to reveal therapeutic candidates and mechanisms of action in cancer cells.
Described herein are the results of each viability screens against three cell lines: NOMO1 (an acute myeloid leukemia cell line); P12-Ichikawa (a T-cell acute lymphoblastic leukemia); and SEM (a B-cell ALL). Each assay was screened using 3 different cell culture media: homemade human plasma-Like medium with 10% dialyzed fetal bovine serum (HPLM+ds); RPMI1640 with 10% untreated FBS and 5mM glucose (RPMI+s); and RPMI1640 with 10% dialyzed fetal bovine serum and 5 mM glucose (RPMI+ds).
PROTOCOL TABLE (as described by Inglese J, Shamu CE and Guy RK. 2007)
SEQUENCE No. (e.g., 1, 2, 3, etc.); […] (e.g., Cells, Incubation, Reagent, etc.); VALUE and DESCRIPTION.
1; Cells; 5 uL; white, solid bottom 1536-well Greiner assay plate.
2; Compounds; 23 nL; Kalypsis pin tool (Wako USA) equipped with a 1536-well pin head to transfer to the assay plates.
3; Incubation; 48 hours; 37C incubation.
4; Reagent; 3 uL; CellTiter Glo (Promega).
5; Incubation; 5 min, room temperature
6; Detection; Luminescence, Viewlux PerkinElmer.
NOTES (numbers refer to Sequence numbers above)
1. Briefly, 5 ul of cell reagent was dispensed using a Multidrop Combi Dispenser. The NOMO1 and SEM cells were plated at 500 cells/well and the P12-Ichikawa line at 1000 cells/well.
2. After seeding the cells, 23 nL of MIPE 4.1 library compounds (in DMSO) were added to each plate using a Kalypsys 1536 Pintool dispenser. Bortezomib at final concentration of […] and DMSO were added to each plate as positive and negative controls respectively. For each screen, MIPE 4.1 compounds were added over an eleven-point concentration range […] in 3-fold dilutions.
3. Each plate was covered with a stainless steel gasketed lid to prevent evaporation and incubated for 48 hour at 37C, 95% relative humidity, and 5% CO2.
4-5. Three microliter CellTilter-GloTM luminescent substrate mix (Promega) reagent was added to the assay plate and incubated at room temperature for 5 min.
6. The luminescence signal was measured using a ViewLux (PerkinElmer) multiplate reader with a 2 second exposure time per plate. Data for each compound were normalized as percent viability such that measurements for DMSO and the empty well controls in each plate were defined as 100% and 0%, respectively.
Potency means the concentration at half of the fitted maximal effect.

SMILES	Potency
C=CC(=O)N1CCc2ccc(-n3c(=O)ccc4cnc5ccc(-c6cnn(C)c6)cc5c43)cc21	7.43 µM (active)
C[C@H](NC(=O)C(=O)Nc1ccccc1C(C)(C)C)C(=O)N[C@@H](CC(=O)O)C(=O)COc1c(F)c(F)cc(F)c1F	14.8 µM (active)
OC(Cn1cncn1)(Cn1cncn1)c1ccc(F)cc1F	inactive
CCOc1cc(N2CCC(O)CC2)ccc1Nc1ncc2c(n1)N(C)c1ccccc1C(=O)N2C	3.32 µM (active)
O=C1NC(=O)C(=Cc2ccc3nccnc3c2)S1	inactive
CC(=O)Nc1cccc(-n2c(=O)n(C3CC3)c(=O)c3c(Nc4ccc(I)cc4F)n(C)c(=O)c(C)c32)c1	4.69 µM (active)
S=P(N1CC1)(N1CC1)N1CC1	inactive
Oc1ccc(C2CNCCc3c2cc(O)c(O)c3Cl)cc1 (stereo not given)	inactive
COc1ccc(-c2ccc3ncc4c(c3c2)n(-c2ccc(N3CCNCC3)c(C(F)(F)F)c2)c(=O)n4C)cn1	0.187 µM (active)
CCOC(=O)C1=C(O)C(=O)N(Cc2ccccc2)C1	inactive
NCCCC(N)(C(=O)O)C(F)F (stereo not given)	inactive
C[C@@H]1[C@H](C)CC[C@]2(C(=O)O)CC[C@]3(C)C(=CC[C@@H]4[C@@]5(C)CC[C@H](O)C(C)(C)[C@H]5CC[C@]43C)[C@@H]12	inactive
O=C(O)C=Cc1ccc(O)c(O)c1	26.4 µM (active)
O=C1CSC(=O)N1C(CCc1ccncc1)COc1ccc(-c2cccc([N+](=O)[O-])c2)cc1 (stereo not given)	inactive
CC(C)(C)c1cnc(CSc2cnc(NC(=O)C3CCNCC3)s2)o1	1.32 µM (active)
CON=C(C(=O)N[C@@H]1C(=O)N2C(C(=O)OCOC(=O)C(C)(C)C)=C(C=Cc3scnc3C)CS[C@H]12)c1csc(N)n1	16.6 µM (active)
O=C1Cc2cc(CCN3CCN(c4nsc5ccccc45)CC3)c(Cl)cc2N1	inactive
Nc1ccn([C@@H]2O[C@H](CO)[C@@H](O)C2O)c(=O)n1 (stereo not given in full)	inactive
C[C@@H]1CCO[C@H]2Cn3cc(C(=O)NCc4ccc(F)cc4F)c(=O)c(O)c3C(=O)N12	inactive
COc1cc(C[C@@H](CO)[C@H](CO)Cc2ccc(O)c(OC)c2)ccc1O	inactive

SMILES	Potency
Cn1c(Nc2ccc(C(F)(F)F)cc2)nc2cc(Oc3ccnc(-c4ncc(C(F)(F)F)[nH]4)c3)ccc21	18.7 µM (active)
CCOC(=O)N1CCN([N+]([O-])=NOc2cc(ON=[N+]([O-])N3CCN(C(=O)OCC)CC3)c([N+](=O)[O-])cc2[N+](=O)[O-])CC1	inactive
COC(=O)[C@H](Cc1ccccc1)NC(=O)[C@@H](N)CC(=O)O (H-Asp-Phe-OMe)	inactive
CN(C)CC=CC(=O)Nc1cc2c(Nc3ccc(F)c(Cl)c3)ncnc2cc1O[C@H]1CCOC1	2.35 µM (active)
CCNC(=O)Nc1ccc(Oc2ncnc(N)c2C=NOC)cc1Cl	inactive
CC(C)(S)[C@@H](N)C(=O)O	inactive
CCN(c1ccccc1)c1cc(NC)[n+](C)c(C)n1	inactive
OCCN1C[C@H](O)[C@@H](O)[C@H](O)[C@@H]1CO	2.96 µM (active)
Cc1csc(NC(=O)c2sc3nc4c(c(C(F)(F)F)c3c2N)CCC4)n1	inactive
O=C(CCc1ccc(O)cc1)c1c(O)cc(O)cc1O[C@@H]1O[C@H](CO)[C@H](O)[C@H](O)[C@H]1O	inactive
O=C(O)c1cc(=O)[nH]c(=O)[nH]1	inactive
O=C(Nc1ccc(Oc2ccnc3[nH]ccc23)c(F)c1)c1cccn(-c2ccc(F)cc2)c1=O	inactive
OCC(O)C(O)C(O)CO (stereo not given)	inactive
Cc1cc(-c2ccc(CC(=O)Nc3ccc(-c4cccnc4)cc3)cc2)ccn1	10.5 µM (active)
C[C@]12C=CC(=O)N[C@@H]1CC[C@H]1[C@H]3CC[C@@H](C(=O)Nc4cc(C(F)(F)F)ccc4C(F)(F)F)[C@@]3(C)CC[C@@H]12	inactive
Cc1cc(Nc2cc(N3CCN(C)CC3)nc(C=Cc3ccccc3)n2)n[nH]1	2.7 µM (active)
Cc1cn([C@H]2C=C[C@@H](CO)O2)c(=O)[nH]c1=O	inactive
Cc1cnc(NC(=O)Nc2cc(Br)c(C)cc2OC[C@@H]2CNCCO2)cn1	13.2 µM (active)
CCn1cc(-c2ccnc3[nH]c(-c4cccc(CN(C)C)c4)cc23)c(-c2ccc(NC(=O)N(C)C)cc2)n1	0.0833 µM (active)
CN(C)CCc1c[nH]c2ccc(C[C@H]3COC(=O)N3)cc12	10.5 µM (active)

From PubChem BioAssay (NCATS)
